Results published in PubChem BioAssay.
Values without a mark were called inactive. Active and inactive are the calls of the source. Unless noted, no stated cut-off is given here; in the data, active means inhibition above about 36%; inactive means the rest.

How the values were obtained:
[1] = system: transactivating tegument protein VP16 (Human herpesvirus 1); assay: VP16 transactivation reporter inhibitors, counter-screen for SRC2 inhibitor project, cell-based, luminescence, single concentration (AID 652007); settings: cell-based VP16 transactivation luciferase reporter, at 8.9 µM, active compounds read high
[2] = molecular target: Nuclear receptor coactivator 2 (Homo sapiens) (UniProt Q15596); assay: SRC2 coactivator transcriptional activity inhibitors, confirmation, cell-based, luminescence, HEK293, triplicate (AID 652008;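 active means mean inhibition above 46.5%, the solvent-only control mean plus 3 SD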;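 further: 0% = DMSO-treated cells and 100% = Gossypol at 36 µM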); settings: HEK293 GAL4-SRC2 luciferase reporter, at 8.9 µM, active compounds read high
Sequence of Nuclear receptor coactivator 2 (Homo sapiens) (Q15596 whole entry, looked up, the tested form may be a part): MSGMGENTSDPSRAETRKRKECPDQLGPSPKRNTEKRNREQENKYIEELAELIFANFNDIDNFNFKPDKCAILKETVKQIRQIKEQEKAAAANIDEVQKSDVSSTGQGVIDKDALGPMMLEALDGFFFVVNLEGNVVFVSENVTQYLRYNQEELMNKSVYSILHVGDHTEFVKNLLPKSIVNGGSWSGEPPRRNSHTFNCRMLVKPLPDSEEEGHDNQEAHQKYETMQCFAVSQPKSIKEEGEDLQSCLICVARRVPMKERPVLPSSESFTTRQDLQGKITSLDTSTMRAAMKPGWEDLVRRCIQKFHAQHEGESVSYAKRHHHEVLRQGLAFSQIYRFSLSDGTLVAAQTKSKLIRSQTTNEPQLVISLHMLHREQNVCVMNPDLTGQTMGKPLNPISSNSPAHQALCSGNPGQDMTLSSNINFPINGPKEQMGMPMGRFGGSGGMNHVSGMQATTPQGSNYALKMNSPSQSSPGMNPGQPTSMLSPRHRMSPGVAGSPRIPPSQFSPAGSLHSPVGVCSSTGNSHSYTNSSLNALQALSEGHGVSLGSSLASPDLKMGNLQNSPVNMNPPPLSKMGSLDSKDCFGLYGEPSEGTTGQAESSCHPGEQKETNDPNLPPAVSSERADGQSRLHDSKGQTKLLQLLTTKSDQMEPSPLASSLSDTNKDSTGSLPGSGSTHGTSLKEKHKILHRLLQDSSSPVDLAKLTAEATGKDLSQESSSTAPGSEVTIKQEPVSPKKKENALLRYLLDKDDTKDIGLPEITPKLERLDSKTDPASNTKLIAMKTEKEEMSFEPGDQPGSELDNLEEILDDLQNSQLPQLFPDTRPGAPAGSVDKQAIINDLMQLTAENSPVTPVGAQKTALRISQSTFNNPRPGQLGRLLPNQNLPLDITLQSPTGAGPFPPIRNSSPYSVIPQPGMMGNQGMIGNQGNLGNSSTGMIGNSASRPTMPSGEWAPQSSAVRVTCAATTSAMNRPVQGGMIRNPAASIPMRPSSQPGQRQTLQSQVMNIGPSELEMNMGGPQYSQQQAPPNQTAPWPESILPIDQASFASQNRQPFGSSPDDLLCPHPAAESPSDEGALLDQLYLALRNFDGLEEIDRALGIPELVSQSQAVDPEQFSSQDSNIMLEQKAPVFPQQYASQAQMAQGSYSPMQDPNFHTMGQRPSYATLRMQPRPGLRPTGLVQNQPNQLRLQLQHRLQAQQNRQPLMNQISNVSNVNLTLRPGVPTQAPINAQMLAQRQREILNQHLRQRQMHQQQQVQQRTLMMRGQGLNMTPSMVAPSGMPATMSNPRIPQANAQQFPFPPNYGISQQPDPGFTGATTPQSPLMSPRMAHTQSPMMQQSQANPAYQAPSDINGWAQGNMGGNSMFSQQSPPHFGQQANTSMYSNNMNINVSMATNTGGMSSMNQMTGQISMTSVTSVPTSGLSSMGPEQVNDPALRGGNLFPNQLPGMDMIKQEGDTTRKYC

SMILES	inhibition [1]	inhibition [2]
Cc1cnc(NC(=O)COc2ccccc2Cl)s1	-10.5%	18.8%
COCCN(C(=O)Cc1ccc(S(=O)(=O)N2CCOCC2)s1)c1c(N)n(CC(C)C)c(=O)[nH]c1=O	1.4%	-13.1%
CC(=O)N1/C(=C/c2ccc(N(C)C)cc2)C(=O)c2ccccc21	13.3%	72.6% (active)
CCOC(=O)C1(Cc2ccc(Cl)cc2)CCN(C(C)Cc2ccc(O)c(OC)c2)CC1 (stereo not drawn)	15.9%	30.1%
COc1ccc(C(=O)/C=C/Nc2ccccn2)cc1	3.41%	30.8%
c1ccc(C2=Nn3c(nnc3-c3ccncc3)SC2)cc1	-2.29%	34.6%
CCCCCCC(=O)N(O)C1CC(=O)N(c2ccc(C)cc2)C1=O (stereo not drawn)	9.6%	39.9%
O=C(NCc1ccco1)/C(=C/c1cccc([N+](=O)[O-])c1)NC(=O)c1ccco1	-6.26%	-17.7%
C=C1C(=O)[C@@]23[C@H](O)C[C@@H]4C(C)(C)CC[C@H](O)[C@]4(C)[C@@H]2C[C@H](O)[C@@H]1[C@H]3O	4.46%	54% (active)
O=C(N/N=C/c1coc2ccc(Cl)cc2c1=O)c1cc(O)cc(O)c1	23.4%	18.5%
CC(C)CNC(=O)COC(=O)c1c2c(nc3ccccc13)CCC2	9.25%	11.4%
CN(Cc1ccc(OC(F)F)cc1)C(=O)c1ccc(S(=O)(=O)N(C)c2ccccc2)cc1	-22.2%	-12.8%
O=C(O)CCC(=O)Nc1ccc(C(=O)OC2CCCCC2)cc1	11.1%	29.4%
CCS(=O)(=O)c1ncc(Cl)c(C(=O)Nc2ccc(S(=O)(=O)N3CCC(C)CC3)cc2)n1	89.9% (active)	86.7% (active)
